# From PubChem BioAssay
# The source made the active and inactive calls. Unless noted, how the calls were made is not given here.
# Assays:
# [1] = HepG2 liver cancer cell viability effects, profiling panel, resazurin fluorescence, 24 h, PK04 Diversity Set (AID 1172); conditions: higher = more signal
# [2] = basal S. cerevisiae growth modulation, no modifier, primary screen, OD600, strain BY4716, 24 h, basal condition (AID 1173); conditions: OD600, 24 h, higher = more signal, called active from +8 up or from −8 down
# [3] = MM1S myeloma cell viability, profiling panel, resazurin fluorescence, basal, 24 h, PK04 Diversity Set (AID 1174); conditions: higher = more signal, called active from +8 up or from −8 down;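 further: MM1S multiple myeloma cell line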
# [4] = biological target: Dihydroorotate dehydrogenase (quinone), mitochondrial (Plasmodium falciparum (isolate 3D7)) (UniProt Q08210); experiment: PfDHODH enzyme inhibitors, primary screen, biochemical, C-terminal His tag, absorbance 600 nm (AID 1175); conditions: DCIP absorbance 600 nm, higher = more signal, called active from +8 up or from −8 down;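 further: recombinant parasite enzyme with a five histidine tag at its C terminus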
# [5] = P. aeruginosa biofilm formation inhibitors, primary screen, strain PAO1, LB-PBS medium, absorbance 600 nm (AID 1176); conditions: P. aeruginosa PAO1 growth/biofilm, A600, 12 h; higher = more signal
# [6] = S. cerevisiae RM11-1a growth modifiers, primary screen, strain RM11-1a, OD600, basal, 24 h (AID 1177); conditions: OD600, 24 h, higher = more signal, called active from +8 up or from −8 down;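 further: cultures grown under basal conditions with no added stressor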
# [7] = E. coli acrAB mutant growth effects, primary screen, E. coli filamentation inducers, strain DRC39, OD650, 24 h (AID 1178); conditions: higher = more signal, called active from +8 up or from −8 down;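 further: growth measured as culture turbidity by optical density at 650 nm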
# [8] = E. coli acrAB mutant growth effects, primary screen, E. coli filamentation inducers, strain DRC39, OD650, 48 h (AID 1179);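 further: screen aims at cell division blockers that make cells filament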; conditions: E. coli DRC39 delta-acrAB growth, higher = more signal, called active from +8 up or from −8 down
# [9] = RPMI8226 myeloma cell viability, profiling panel, resazurin fluorescence, basal, 24 h, PK04 Diversity Set (AID 1180); conditions: higher = more signal;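 further: RPMI8826 multiple myeloma cell line at 5000 cells per well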
# [10] = biological target: E3 ubiquitin-protein ligase XIAP (Homo sapiens) (UniProt P98170); experiment: XIAP binders, primary screen, biophysical, small-molecule microarray, fluorescence 635 nm (AID 1181); conditions: small-molecule microarray binding, higher = more signal;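 further: score merges 667 nm emission and signal to noise over triplicate slides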
# [11] = system: XIP peptide (Xip251-270) binding; experiment: small-molecule binders of XIP peptide, primary screen, biochemical, small-molecule microarray, fluorescence 635/667 nm, 0.1 µg/mL protein (AID 1182); conditions: fluorescent protein binding, 635 nm, higher = more signal, called active from +8 up or from −8 down
# [12] = system: XIP peptide (Xip251-270); experiment: small-molecule binders of XIP peptide, primary screen, biochemical, small-molecule microarray, fluorescence 635/667 nm, 0.5 µg/mL protein (AID 1183); conditions: small-molecule microarray binding, fluorescence 635 nm; higher = more signal
# [13] = Plasmodium falciparum growth inhibition, primary screen, strain 3D7, DAPI fluorescence, 100 nL (AID 1184);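 further: parasites grown inside human red blood cells in medium with human serum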; conditions: P. falciparum 3D7 growth, 3 d, higher = more signal
# [14] = biological target: Homeobox protein Hox-A13 (Mus musculus) (UniProt Q62424); experiment: inhibitors of HoxA13-DNA binding, primary screen, biochemical, fluorescence polarization, labeled oligonucleotide (AID 1185); conditions: 15 min, higher = more signal, called active from +8 up or from −8 down
# [15] = inhibitors of hydroxyurea-induced Chk1 phosphorylation, primary screen, imaging, HeLa, phospho-Chk1 antibody, percent positive cells (AID 1186); conditions: hydroxyurea-induced phospho-Chk1 immunofluorescence imaging, higher = more signal
# [16] = inhibitors of hydroxyurea-induced Chk1 phosphorylation, primary screen, imaging, HeLa, phospho-Chk1 nuclear intensity (AID 1187); conditions: hydroxyurea-induced phospho-Chk1 immunofluorescence imaging, higher = more signal
# Sequence of Dihydroorotate dehydrogenase (quinone), mitochondrial (Plasmodium falciparum (isolate 3D7)) (Q08210 whole entry, looked up): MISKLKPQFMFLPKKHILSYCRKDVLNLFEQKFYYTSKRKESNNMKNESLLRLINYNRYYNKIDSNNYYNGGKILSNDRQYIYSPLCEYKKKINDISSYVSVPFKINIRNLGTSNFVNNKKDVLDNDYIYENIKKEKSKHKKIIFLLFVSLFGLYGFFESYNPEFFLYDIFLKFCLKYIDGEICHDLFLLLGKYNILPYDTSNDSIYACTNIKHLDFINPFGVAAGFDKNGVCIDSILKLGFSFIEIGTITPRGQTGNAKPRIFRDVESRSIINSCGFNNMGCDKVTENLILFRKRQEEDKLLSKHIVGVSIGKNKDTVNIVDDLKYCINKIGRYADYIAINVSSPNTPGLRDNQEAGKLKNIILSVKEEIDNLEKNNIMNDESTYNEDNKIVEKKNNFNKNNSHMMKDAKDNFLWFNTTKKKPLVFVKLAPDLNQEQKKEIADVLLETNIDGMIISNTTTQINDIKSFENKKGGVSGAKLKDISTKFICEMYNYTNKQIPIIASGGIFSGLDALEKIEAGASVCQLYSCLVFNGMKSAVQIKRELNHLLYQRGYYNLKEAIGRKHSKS
# Sequence of E3 ubiquitin-protein ligase XIAP (Homo sapiens) (P98170 whole entry, looked up): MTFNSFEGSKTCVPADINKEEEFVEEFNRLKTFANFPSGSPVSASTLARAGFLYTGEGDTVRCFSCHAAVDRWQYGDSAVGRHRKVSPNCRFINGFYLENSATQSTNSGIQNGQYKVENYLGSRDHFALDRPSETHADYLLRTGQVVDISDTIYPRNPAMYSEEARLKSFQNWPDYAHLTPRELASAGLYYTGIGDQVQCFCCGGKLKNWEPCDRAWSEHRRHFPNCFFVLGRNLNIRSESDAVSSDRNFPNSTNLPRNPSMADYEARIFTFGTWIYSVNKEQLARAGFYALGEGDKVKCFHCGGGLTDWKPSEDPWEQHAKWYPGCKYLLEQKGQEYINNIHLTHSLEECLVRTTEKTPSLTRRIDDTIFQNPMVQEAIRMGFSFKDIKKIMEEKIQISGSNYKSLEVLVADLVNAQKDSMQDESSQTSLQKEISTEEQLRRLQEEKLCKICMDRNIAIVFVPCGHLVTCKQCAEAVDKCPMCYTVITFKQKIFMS
# Sequence of Homeobox protein Hox-A13 (Mus musculus) (Q62424 whole entry, looked up): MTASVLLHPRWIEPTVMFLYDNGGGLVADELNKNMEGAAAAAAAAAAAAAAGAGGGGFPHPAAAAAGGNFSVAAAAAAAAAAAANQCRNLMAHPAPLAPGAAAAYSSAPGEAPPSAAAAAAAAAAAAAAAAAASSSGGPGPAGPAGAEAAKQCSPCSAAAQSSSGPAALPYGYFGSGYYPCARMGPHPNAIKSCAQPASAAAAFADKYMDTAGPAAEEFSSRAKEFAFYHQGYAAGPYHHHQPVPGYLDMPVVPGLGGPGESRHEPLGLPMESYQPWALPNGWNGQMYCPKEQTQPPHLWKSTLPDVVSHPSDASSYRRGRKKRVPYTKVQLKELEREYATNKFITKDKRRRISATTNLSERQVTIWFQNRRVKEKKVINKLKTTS
smiles,measurement,setting,value
COCCOC(=O)N1C(=O)[C@@]2(c3ccccc31)[C@H](c1ccccc1OCCO)N1[C@H](c3ccccc3)[C@H](c3ccccc3)OC(=O)[C@H]1[C@@H]2C(=O)N1CCN(c2ncccn2)CC1,z-score,[1],-0.0332
same,z-score,[2],2.64 (inactive)
same,z-score,[3],-1.39 (inactive)
same,composite z-score,[4],-0.539 (inactive)
same,z-score,[5],3.61 (inactive)
same,z-score,[6],3.08 (inactive)
same,z-score,[7],-0.233 (inactive)
same,z-score,[8],0.176 (inactive)
same,z-score,[9],-0.862
same,composite z-score,[10],-0.16
same,composite z-score,[11],1.04 (inactive)
same,composite z-score,[12],0.799
same,z-score,[13],-2.2
same,z-score,[14],-1.99 (inactive)
same,z-score,[15],0.0172 (inactive)
same,z-score,[16],0.0629 (inactive)
C=C[C@H](CO[Si](CC)(CC)CC)N(Cc1ccc(OC(C)=O)c(OC)c1)S(=O)(=O)c1ccc(Br)cc1,z-score,[1],-0.423
same,z-score,[2],-0.128 (inactive)
same,z-score,[3],-0.649 (inactive)
same,composite z-score,[4],-1.38 (inactive)
same,z-score,[5],-0.649 (inactive)
same,z-score,[6],0.292 (inactive)
same,z-score,[7],0.93 (inactive)
same,z-score,[8],1.67 (inactive)
same,z-score,[9],-3.37
same,composite z-score,[10],0.0487
same,composite z-score,[11],1.38 (inactive)
same,composite z-score,[12],0.88
same,z-score,[13],0.378
same,z-score,[14],0.476 (inactive)
same,z-score,[15],-0.528 (inactive)
same,z-score,[16],-0.508 (inactive)
CC(C)[Si]1(C(C)C)O[C@@H](c2ccccc2)c2cc(-c3ccc(-c4ccc(Cl)c(Cl)c4)o3)nc(-c3ccccc3)c21,z-score,[1],-0.0945
same,z-score,[2],-1.38 (inactive)
same,z-score,[3],-0.274 (inactive)
same,composite z-score,[4],1.74 (inactive)
same,z-score,[5],0.574 (inactive)
same,z-score,[6],-0.282 (inactive)
same,z-score,[7],-0.0522 (inactive)
same,z-score,[8],-0.221 (inactive)
same,z-score,[9],-0.406
same,composite z-score,[10],-0.202
same,composite z-score,[11],-0.142 (inactive)
same,composite z-score,[12],0.6
same,z-score,[13],0.283
same,z-score,[14],-1.68 (inactive)
same,z-score,[15],0.025 (inactive)
same,z-score,[16],-0.606 (inactive)
C[N+](C)(C)CCCCNC(=O)[C@H]1C[C@H]2C(=O)N3CCC[C@H]3C(=O)N2[C@H]1c1cccc(OCCO)c1,z-score,[1],-2.49
same,z-score,[2],1.43 (inactive)
same,z-score,[3],-1.12 (inactive)
same,composite z-score,[4],-30.8 (active)
same,z-score,[5],0.628 (inactive)
same,z-score,[6],0.647 (inactive)
same,z-score,[7],0.66 (inactive)
same,z-score,[8],0.629 (inactive)
same,z-score,[9],-0.951
same,composite z-score,[10],0.261
same,composite z-score,[11],0.265 (inactive)
same,composite z-score,[12],-0.465
same,z-score,[13],1.2
same,z-score,[14],-2.27 (inactive)
same,z-score,[15],-0.302 (inactive)
same,z-score,[16],-0.124 (inactive)
CCOC(=O)[C@H]1C/C=C/C[C@H](C(=O)OCC)C(=O)O[C@H]2[C@@H](OC)O[C@H](CO)[C@@H](OC(=O)c3c(OC)cccc3OC)[C@@H]2OC1=O,z-score,[1],-3.51
same,z-score,[2],-0.964 (inactive)
same,z-score,[3],-3.73 (inactive)
same,composite z-score,[4],-0.232 (inactive)
same,z-score,[5],0.498 (inactive)
same,z-score,[6],0.996 (inactive)
same,z-score,[7],0.0332 (inactive)
same,z-score,[8],0.328 (inactive)
same,z-score,[9],-3.51
same,composite z-score,[10],-0.102
same,composite z-score,[11],0.676 (inactive)
same,composite z-score,[12],0.709
same,z-score,[13],0.754
same,z-score,[14],-3 (inactive)
same,z-score,[15],-0.0052 (inactive)
same,z-score,[16],-0.142 (inactive)
C=CCNC(=O)[C@H]1[C@@H]2C(=O)O[C@@H](c3ccccc3)[C@@H](c3ccccc3)N2[C@@H](c2ccccc2OCCO)[C@]12C(=O)Nc1ccc(C#CCCO)cc12,z-score,[1],-0.349
same,z-score,[2],1.22 (inactive)
same,z-score,[3],-0.942 (inactive)
same,composite z-score,[4],2.6 (inactive)
same,z-score,[5],0.462 (inactive)
same,z-score,[6],2.33 (inactive)
same,z-score,[7],-0.393 (inactive)
same,z-score,[8],-0.445 (inactive)
same,z-score,[9],-0.969
same,composite z-score,[10],1.02
same,composite z-score,[11],0.749 (inactive)
same,composite z-score,[12],0.369
same,z-score,[13],-2.08
same,z-score,[14],-3.91 (inactive)
same,z-score,[15],-0.677 (inactive)
same,z-score,[16],-1.24 (inactive)
COC(=O)[C@@]1(Cc2ccc(OC)cc2)[C@H]2c3cc(C(=O)N4CCCC4)n(Cc4ccc(C)c(F)c4F)c3C[C@H]2CN1C(=O)c1ccccc1,z-score,[1],0.273
same,z-score,[2],1.9 (inactive)
same,z-score,[3],-1.4 (inactive)
same,composite z-score,[4],0.104 (inactive)
same,z-score,[5],-0.843 (inactive)
same,z-score,[6],1.41 (inactive)
same,z-score,[7],0.35 (inactive)
same,z-score,[8],-0.237 (inactive)
same,z-score,[9],-1.59
same,composite z-score,[10],0.0683
same,composite z-score,[11],0.128 (inactive)
same,composite z-score,[12],0.715
same,z-score,[13],-1.12
same,z-score,[14],-0.498 (inactive)
same,z-score,[15],-0.0213 (inactive)
same,z-score,[16],-0.423 (inactive)
[N-]=[N+]=Nc1ccccc1[C@@H]1OC(c2ccc(OCCCO)cc2)=N[C@]1(CCS(=O)(=O)c1ccccc1)C(N)=O,z-score,[1],0.396
same,z-score,[2],-0.0185 (inactive)
same,z-score,[3],-0.706 (inactive)
same,composite z-score,[4],0.796 (inactive)
same,z-score,[5],-0.291 (inactive)
same,z-score,[6],-0.0594 (inactive)
same,z-score,[7],0.326 (inactive)
same,z-score,[8],-0.397 (inactive)
same,z-score,[9],-0.699
same,composite z-score,[10],0.0975
same,composite z-score,[11],1 (inactive)
same,composite z-score,[12],0.629
same,z-score,[13],-2.04
same,z-score,[14],-4.11 (inactive)
same,z-score,[15],-0.154 (inactive)
same,z-score,[16],-0.0216 (inactive)
CC1(C)[C@@H]2CC(C(O)C3C=CC4C(=O)N(c5ccccc5)C(=O)C4N3Nc3ccc([N+](=O)[O-])cc3)=C[C@H]1C2 (some centres undefined),z-score,[1],-0.128
same,z-score,[2],0.318 (inactive)
same,z-score,[3],0.218 (inactive)
same,composite z-score,[4],0.634 (inactive)
same,z-score,[5],1.07 (inactive)
same,z-score,[6],0.08 (inactive)
same,z-score,[7],-0.982 (inactive)
same,z-score,[8],-0.512 (inactive)
same,z-score,[9],0.0954
same,composite z-score,[10],-0.141
same,composite z-score,[11],0.19 (inactive)
same,composite z-score,[12],0.797
same,z-score,[13],-0.545
same,z-score,[14],-2.94 (inactive)
same,z-score,[15],0.0793 (inactive)
same,z-score,[16],-0.261 (inactive)
